Laboratory results from the supplement of paper PMC6555819.

Tests used:
Test in all cases: PBM binding z-score (relative to random genomic background probes); higher = stronger binding; sequences stand for … in GC…GCGATTGACAGCGTAGAATGAAGG
[1] = tested on: FXR:RXRa (NR concentration 270 nM, RXRa partner concentration 90 nM)
In short: (§1)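 On custom Agilent 4×180K arrays, double-stranded probes with 34-nt variable regions carried direct-repeat seeds, single-nucleotide variants, half-site ablations or random human genomic background. Ligand-free nuclear receptor dimers were applied for 1 h, and binding was read with antibodies against each partner (one per run). Binding z-scores come from regression-normalized fluorescence, with the random background probes as reference.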

[2] = tested on: LXRa homodimer (NR concentration 270 nM)
In short: as §1

[3] = tested on: LXRb homodimer (NR concentration 270 nM)
In short: as §1

[4] = tested on: PPARg:RXRa (NR concentration 180 nM, RXRa partner concentration 90 nM)
In short: as §1

[5] = tested on: PPARg:RXRa 270nM:90nM, anti-RXR (NR concentration 270 nM, RXRa partner concentration 90 nM)
In short: as §1

[6] = tested on: PPARg:RXRa 30nM:10nM, anti-RXR (NR concentration 30 nM, RXRa partner concentration 10 nM)
In short: as §1

[7] = tested on: PPARg:RXRa 90nM:30nM, anti-RXR (NR concentration 90 nM, RXRa partner concentration 30 nM)
In short: as §1

[8] = tested on: PPARg:RXRa DBDmut IVT, anti-RXR (DBD mutation: RXRa K156A/R161A, NR concentration 270 nM, RXRa partner concentration 90 nM)
In short: as §1

[9] = tested on: PPARg:RXRa IVT, anti-PPARg (NR concentration 270 nM, RXRa partner concentration 90 nM)
In short: as §1

[10] = tested on: PPARg DBDmut:RXRa IVT, anti-PPARg (DBD mutation: PPARg1 K132A/R137A, NR concentration 270 nM, RXRa partner concentration 90 nM)
In short: as §1

[11] = tested on: PPARg DBDmut IVT, anti-PPARg (DBD mutation: PPARg1 K132A/R137A, NR concentration 270 nM)
In short: as §1

[12] = tested on: PPARg homodimer (NR concentration 180 nM)
In short: as §1

[13] = tested on: PXR:RXRa (NR concentration 270 nM, RXRa partner concentration 90 nM)
In short: as §1

[14] = tested on: PXR homodimer (NR concentration 270 nM)
In short: as §1

[15] = tested on: RARa:RXR (NR concentration 270 nM, RXRa partner concentration 90 nM)
In short: as §1

[16] = tested on: RARa homodimer (NR concentration 270 nM)
In short: as §1

[17] = tested on: RARb:RXRa (NR concentration 270 nM, RXRa partner concentration 90 nM)
In short: as §1

[18] = tested on: RARb homodimer (NR concentration 270 nM)
In short: as §1

[19] = tested on: PPARa:RXRa (NR concentration 270 nM, RXRa partner concentration 90 nM)
In short: as §1

| Sequence | PBM binding z-score [1] | PBM binding z-score [2] | PBM binding z-score [3] | PBM binding z-score [4] | PBM binding z-score [5] | PBM binding z-score [6] | PBM binding z-score [7] | PBM binding z-score [8] | PBM binding z-score [9] | PBM binding z-score [10] | PBM binding z-score [11] | PBM binding z-score [12] | PBM binding z-score [13] | PBM binding z-score [14] | PBM binding z-score [15] | PBM binding z-score [16] | PBM binding z-score [17] | PBM binding z-score [18] | PBM binding z-score [19] |
| --- | --- | --- | --- | --- | --- | --- | --- | --- | --- | --- | --- | --- | --- | --- | --- | --- | --- | --- | --- |
| CGTCCAAGGTCAATGCTAGATCAGTGAAAGCATT | 6.47 | 0.407 | 0.497 | 3.65 | 4.19 | 1.52 | 2.91 | 3.16 | 3.17 | -0.125 | 0.742 | 2.99 | 3.36 | 0.745 | 3.86 | 1.18 | 4.94 | 3.73 |  |
| ATCTCTAGGTTAAGATAGTTCAGTGAATGCAAAT | 0.821 | 2.52 | 0.754 | 1.39 | 1.66 | 0.609 | 1.15 | 3.33 | 3.25 | 1.33 | 1.32 | 1.36 | 3.05 | 0.756 | 1.53 | 2.08 | 2.01 | 1.9 | 1.77 |
| CGTCCAAAGTCAAAGGTCAGTGAAGAGATGACGG | 3.96 | 1.31 | 0.637 | 5.73 | 5.88 | 3.89 | 5.37 | 0.242 | 2.41 | 0.349 | 0.905 | 3.27 | 3.97 | 0.811 | 5.61 | 1.11 | 4.53 | 4.29 |  |
| CACACTAGGTCACAGAGGTCAAAGTCCGTGCGTA | 7.16 | 8.63 | 2.87 | 9.53 | 7.9 | 5.64 | 7.43 | 7.79 | 8.44 | 0.528 | 2.16 | 4.86 | 6.73 | 12 | 7.59 | 3.69 | 5.36 | 5.86 |  |
| ATATGTAGGTTACCTGGGGTCATTCAGACTAGGC | 4.89 | 10.8 | 2.55 | 7.13 | 6.14 | 3.84 | 5.9 | 7.37 | 7.26 | 2.71 | 1.81 | 2.87 | 6.79 | 4.76 | 5.89 | 0.968 | 3.18 | 4.13 |  |
| AGTCAAAGTTCAGGACGACGTAACGTAAAGCACG | 3.58 | 0.954 | -0.163 | 4.42 | 4.5 | 1.87 | 4 | -0.52 | 1.54 | 0.437 | -0.388 | 1.53 | 2.18 | 0.785 | 1.86 | 0.264 | 3.92 | 2.77 | 2.98 |
| TCTAGTTGGTCACGGAGGTCACAAACGACGGGTA | 2.95 | 2.21 | 0.892 | 3.15 | 3.83 | 3.19 | 3.12 | 2.44 | 3.96 | 0.857 | 0.878 | 2.5 | 4.3 | 1.25 | 4.32 | 1.68 | 3.66 | 4.21 |  |
| TTGCCTAGGTCATTGGGCCAGTATAGTACGCATC | 4.6 | 0.781 | 0.088 | 3.36 | 3.63 | 1 | 2.47 | 2.65 | 3.83 | 0.969 | -0.224 | 0.621 | 1.67 | -0.193 | 2.13 | -0.65 | 3.79 | 2.92 | 3.86 |
| TCTTGTAGATCAACAGGAGGTTAATAAAGATCGA | 0.0439 | -0.0218 | -0.135 | 0.6 | 1.68 | 2.71 | 2.08 | 1.38 | 0.851 | 0.688 | 0.752 | 0.0813 | 0.776 | -0.162 | 1.23 | 0.176 | 0.533 | 0.497 | 1.23 |
| CGTCCAAGGTCAGCGGGTCAGTGAAAGCGACGTG | 5.98 | 0.175 | -0.324 | 4.41 | 4.84 | 1.19 | 2.81 | 3.12 | 3.48 | -0.302 | -0.244 | 3.27 | 3.9 | 1.09 | 5.13 | 1.34 | 5.2 | 4.69 | 4.79 |
| TCTAGTTGGTCACGGAGGACACACACGACGGGTA | 0.602 | 0.465 | 0.417 | 1.34 | 1.7 | 2.85 | 2.53 | 2.26 | 2.32 | 1.35 | 1.02 | 0.981 | 0.558 | 0.193 | 0.682 | 0.611 | 2.19 | 2.13 | 0.752 |
| AGAATGGGGTTACCAAAGATCAGGGAAACGCTTG | 3.7 | -0.351 | 0.166 | 4.62 | 4.32 | 1.72 | 3.47 | 4.37 | 4.08 | 1.57 | 1.15 | 1.96 | 3.04 | 0.0687 | 3.76 | -0.368 | 2.18 | 1.08 | 5.05 |
| CCTTACGGGTCACTCCAGGTTATATCATCGGAGT | 4.99 | 2.49 | 0.56 | 3.65 | 3.72 | 0.84 | 2.78 | 2.96 | 3.56 | 0.671 | -0.354 | 1.62 | 5.16 | 0.444 | 3.62 | 0.321 | 3.69 | 3.31 | 4.5 |
| AGTCAAAGTTGAGGACGAGGTAACGTAAAGCACG | 0.359 | -0.388 | -0.483 | 1.44 | 1.74 | 0.562 | 0.984 | -0.189 | 0.639 | 0.307 | -0.0552 | 0.137 | 0.261 | -0.0592 | 0.951 | 0.0325 | 1.46 | 1.01 | 0.937 |
| TCTCGGAGGAAACGAAAGGTCAGAGCTCGACATC | 1.86 | 2.91 | -0.0498 | 1.74 | 3.9 | 2.92 | 3.77 | 1.21 | 0.961 | -0.0511 | -0.298 | 2.23 | 3.7 | 0.181 | 4.48 | 1.31 | 3.73 | 4.28 |  |
